The list is not random: actives were taken first. Their share in the collection is about 19%.
uPA surface inh = inhibitors of cell surface uPA generation. cell surface uPA generation assay, qHTS. Potency, µM (titrated, usually from 38.3 µM), for the others: top-dose activity change, negative = inhibition, most hits filed as inhibitors. 330,000 compounds, 0.31% hits. AID 540303; active means well fitted inhibition curve with a large enough effect; inconclusive means small, poorly fitted or top-dose-only effect; inactive means no such curve, though single readings can be large or run the other way; tested in mouse RAW 264.7 cells; further: potency means the concentration at half of the fitted maximal effect; nearly all actives have a fitted effect of over 55% in size
HT1080 IDH1KD tx = HT-1080 IDH1 knockdown cell toxicity (counter line). Potency, µM (top dose mostly 46.1 µM), inactives show top-dose activity, negative = toxicity, most hits filed as cytotoxic. 360,000 compounds, 2% hits. HT-1080 IDH1 knockdown viability, ATP luminescence, 48 h;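 further: potency means the concentration at half of the fitted maximal effect; 0% = DMSO wells and -100% = cell-free medium wells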
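% activity derives from luminescence (CellTiter-Glo), normalised to DMSO and no-cell wells. HT-1080-IDH1KD cells, 750/well, had 48 h compound exposure at 37 °C.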
HT1080-NT tox = kills 2HG-producing HT-1080-NT fibrosarcoma cells; HT-1080-NT fibrosarcoma viability, CellTiter-Glo ATP luminescence, 48 h; Potency, µM (top dose mostly 46.1 µM), inactives show at the top dose activity, negative = less viability, most hits filed as cytotoxic; 360,000 compounds, 1.6% hits; AID 686970;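 further: NT is the 2HG producing partner of a matched IDH1 knockdown line; potency means the concentration at half of the fitted maximal effect; 0% = DMSO-treated cells and -100% = media-only wells without cells; nearly all actives have a fitted effect of over 55% in size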
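Viability by CellTiter-Glo luminescence after 48 h compound exposure at 37C of HT-1080-NT cells (750/well, RPMI, 5% FBS). % activity scaled between DMSO wells and medium-only wells, then curve-fitted and categorized by curve class.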
IL-1B inflam inh = blocks inflammasome-driven IL-1 beta release | THP-1 LPS/ATP IL-1B secretion, AlphaLISA, 16 h; stronger effect = lower value | activity change, % at 57.5 µM | 360,000 compounds, 4.7% hits | AID 743279; in the data active means activity change below about -50%; inconclusive means mostly about -30% to -49%
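Secreted IL-1B measured by AlphaLISA bead assay after 16 h compound exposure of THP-1 cells; compounds (final up to 57.5 uM) added 1 h before LPS (250 ng/mL) and ATP (1.25 mM) stimulation; lower signal means less secretion.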
DT40 TDP1 CPT = DT40-hTDP1 cell growth loss with CPT; chicken DT40 Tdp1-/-;hTDP1 cells + 20 nM CPT, ATP luminescence, 48 h; Potency, µM (titrated, usually from 46.2 µM), for inactives: at the highest dose activity change, negative = growth inhibition, actives largely listed as inhibitors; 420,000 compounds, 12% hits; AID 686979; further: potency means the concentration at half of the fitted maximal effect; nearly all actives have a fitted effect of over 55% in size
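Chicken DT40 Tdp1-/- cells stably complemented with human TDP1 were seeded at 400 cells/well in medium containing 20 nM camptothecin, exposed to pin-transferred compounds, and grown at 37 °C for at least 48 hr. Viability was read as ATP luminescence.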
DT40 TDP1 no CPT = qHTS for Inhibitors of human tyrosyl-DNA phosphodiesterase 1 (TDP1): qHTS in cells in absence of CPT; DT40 Tdp1-/- hTDP1 cells, no CPT, ATP luminescence, 48 h; Potency, µM (series often up to 46.2 µM), for the others: top-dose activity change, negative = growth inhibition, hits mostly inhibitors; 420,000 compounds, 15% hits; AID 686978, 2013; further: potency means the concentration at half of the fitted maximal effect; nearly all actives have a fitted effect of over 55% in size
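Camptothecin absent (DMSO only). Human TDP1-complemented DT40 knockout cells, 400 cells/well, 37 °C for minimum 48 hr; ATP measured via CellTiter-Glo, 30 min dark incubation, luminescence.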
* marks the source's active call; other numbers are inactive results; u = inconclusive; x = no result shown; [ ] = dose if it differs, or a comment. Unless noted, the call rests on the fitted dose curve; in most records, active means well fitted curve in the direction sought with a large enough effect; inconclusive means small, poorly fitted or top-dose-only effect, or another doubt; inactive means no such curve, though single readings can be large; an effect the other way counts as inactive or inconclusive. Unless noted, on the % scale 0 is the no-effect control and ±100 the full control effect.

SMILES | uPA surface inh | HT1080 IDH1KD tx | HT1080-NT tox | IL-1B inflam inh | DT40 TDP1 CPT | DT40 TDP1 no CPT
Cn1c(C(=O)NCc2cccc(F)c2)cc2cc(S(=O)(=O)N3CCCCC3)ccc21 | x | x | x | x | u | 23µM*
COc1ccc(OC)c(CN2C(=O)CN(S(C)(=O)=O)CC2(C)C(=O)Nc2c(C)cccc2C)c1 (configuration not stated) | x | 3% | 9% | -8 | 7% | -3%
CC(C)(C)NC(=O)N1CCN(c2nc3ccc(Cl)cc3s2)CC1 | -1% | u | -19% | -12 | 23µM* | 18µM*
CCOC(=O)c1nnc(-c2ccc(C)cc2)nc1Oc1ccc(Cl)cc1Cl | 2% | -18% | -28% | -28 | u | 16µM*
COc1ccc(C[C@H]2CN3C(=NC[C@H]3Cc3ccccc3)N2CCNC(=O)c2ccc(C)c(Br)c2)cc1 | -23% | u | -21% | -52* | 21µM* | 15µM*
Oc1c(C(Nc2nccs2)c2ccc(C(F)(F)F)cc2)ccc2cccnc12 (configuration not stated) | 3% | u | u | -103* | u | u
COc1ccc2sc(/C=C/c3ccccc3O)[n+](C)c2c1 | -7% | 7% | 9% | u | 23µM* | 15µM*
COC(=O)[C@@H]1[C@@H]2C[C@H]3c4[nH]c5ccccc5c4CCN3C[C@@H]2CC[C@@H]1O | x | x | x | x | u | -13%
COc1ccc(CC(=O)N(C)Cc2ccc(C(C)(C)C)cc2)cc1S(=O)(=O)N1CCOCC1 | -8% | 0% | 0% | 0 | 21µM* | 29µM*
CCCCCC[n+]1c(-c2ccc(Cl)cc2Cl)csc1Nc1ccccc1 | -1% | 2% | 4% | 22 | u | 23µM*
COc1cccc(NC(=O)c2ccc(-c3ccc([N+](=O)[O-])cc3)o2)c1 | -5% | -1% | -21% | u | -29% | u
Cc1ccc(NC(=O)c2sc(C)nc2C)c(C)c1 | 1% | 22% | 24% | -11 | -14% | 1%
COc1ccc(CNC(=O)C(CCSC)NS(=O)(=O)c2ccc3c(c2)oc(=O)n3C)cc1 (configuration not stated) | x | x | x | x | -16% | -12%
COc1ccc(S(=O)(=O)NC(=O)C2(C)CCN2C(=O)Cc2cc(C)cc(C)c2)cc1OC (configuration not stated) | x | 16% | u | 14 | 1% | 4%
O=C(COc1ccc(S(=O)(=O)N2CCOCC2)cc1)NCCc1ccc(Cl)cc1 | x | -15% | -15% | -24 | u | 18µM*
Cc1cc(C)c2oc(C(=O)Nc3ccc(S(=O)(=O)N4CCC(C)CC4)cc3)cc(=O)c2c1 | -7% | 5% | 10% | 0 | 10µM* | 7.3µM*
COc1cc(C(O)c2nc(-c3ccccc3C)cs2)ccc1F (configuration not stated) | x | u | u | 4 | u | u
CCc1nc2ccc(C(=O)N3CCN(C)CC3)cn2c1N(C)CCC(C)C | x | 15% | 4% | 15 | u | u
CCCN1C(=O)/C(=C/c2ccc(C)s2)NC1=S | 2% | -11% | -15% | 13 | 26µM* | -7%
CCC1CN(CCNC(=O)C(C)(C)O)Cc2cc(OC)ccc2O1 (configuration not stated) | x | x | x | x | 0%[9.04 µM] | -12%
c1ccc(-c2ccccc2OCCCCn2ccnc2)cc1 | -5% | 0% | -4% | -58* | 23µM* | 26µM*
COc1ccc(Cl)cc1-c1cc(C(=O)Nc2ccc(C(C)(C)C)cc2)[nH]n1 | x | u | -24% | 21 | 21µM* | 15µM*
CC(=O)N(CC(=O)Nc1sc(C)c(C)c1C(N)=O)Cc1ccccc1 | 0% | 15% | 18% | -5 | u | u
CN1CCN(c2ncc3nc(-c4cccs4)c(=O)n(CCC#N)c3n2)CC1 | x | x | x | x | -88% | u
COC(=O)c1scc(-c2ccc(C)cc2)c1S(=O)(=O)N1CCN(c2ccccc2F)CC1 | x | x | x | x | 13µM* | 18µM*
SMILES | uPA surface inh | HT1080 IDH1KD tx | HT1080-NT tox | IL-1B inflam inh | DT40 TDP1 CPT | DT40 TDP1 no CPT
CCOc1ccccc1N(C)C(=O)Cn1cnc2onc(-c3ccc(F)cc3)c2c1=O | x | x | x | x | u | 21µM*
Cc1cc(C)c(C)c(OCC(O)CN2CCN(c3ccccn3)CC2)c1 (configuration not stated) | -5% | -21% | -19% | 14 | u | -21%
Cn1nc(-c2ccncc2)nc2c(=O)n(C)c(=O)nc1-2 | x | x | x | x | 0.32µM* | 0.35µM*
COC(=O)C(NC(=O)CC(C)C)(Nc1nc2c(s1)CCCC2)C(F)(F)F (configuration not stated) | x | x | x | x | 16µM* | 12µM*
CC1=CC(C)C(=O)N(C)C(C)=C1 (configuration not stated) | x | 1% | 10% | 12 | 24% | 0%
C/C(=N\NC(=O)c1nnn(-c2nonc2N)c1CN1CCC(C)CC1)c1ccc(Br)cc1 | x | 0% | -1% | 4 | u | u
Cc1ccc(S(=O)(=O)/N=C(\N)Nc2nc(C)c3cc(C)ccc3n2)cc1 | x | u | -14% | -11 | u | u
Cc1cc(C)c(S(=O)(=O)N2CCC3(CC2)OCCN3S(=O)(=O)c2cccs2)c(C)c1 | -7% | -22% | -8% | -10 | u | 23µM*
O=C(NCCCO)C(=O)NCC(c1ccc2c(c1)OCO2)N1CCOCC1 (configuration not stated) | x | x | x | x | -6% | -1%
O=S(=O)(c1ccc(-c2cnc(C3CC3)o2)cc1)N1CCN(c2ccccc2)CC1 | 15% | -1% | 3% | 0 | u | u
COc1cccc(N2CC(NS(=O)(=O)c3cccnc3)CC2=O)c1 (configuration not stated) | 7% | 10% | 0% | 9 | -15% | -29%
CC(C)c1cc(NC(=O)c2ccccc2)cc(C(C)C)c1O | -1% | -5% | 0% | -57* | -27% | u
Cc1cc(C)cc(NC(=O)C2CCN(S(=O)(=O)c3ccc4c(c3)NC(=O)C(C)S4)CC2)c1 (configuration not stated) | -7% | -20% | 0% | u | u | -24%
Cc1nc(N2C(=O)c3oc4ccccc4c(=O)c3C2c2cccc(OCCC(C)C)c2)sc1C (configuration not stated) | x | x | x | x | 1% | -19%
Cc1cc(C)cc(C(=O)NCCc2csc(-c3ccc(C(F)(F)F)cc3)n2)c1 | x | x | x | x | u | 21µM*
Cc1nc(N)nc(N)c1-c1ccc(Cl)c(Cl)c1 | -7% | 0.58µM* | u | -11 | 0.26µM* | 0.16µM*
COc1cccc(CC(=O)Nc2c(C(=O)N3CCN(c4ccccc4F)CC3)oc3ccccc23)c1 | x | x | x | x | 5.8µM* | 4.6µM*
